Assay results from PubChem BioAssay AID1159580 (chemical genetic matrix, 2015).
Several values for one entry are separate records, joined by “and”; a condition that tells them apart may be missing. Equal entries are not always repeated. Out of some 5,500 compounds screened, about 2,000 (36%) were called active. About 18% were inconclusive and are not listed. Rule as the data show it: active = normalized growth mostly below about 0.91 (no sharp cut-off); inconclusive = no clear call, values can overlap the other calls; inactive = mostly above about 0.92. Some of the results follow.

Experiment: chemical genetic growth profiling, strain panel (AID 1159580);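 also: tested at 20 µM; growth read once vehicle control cultures reached saturation at 30 °C; 1 = growth at the plate median or of vehicle wells; lower values mean less growth of the strain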
Conditions: S. cerevisiae deletion strains, growth OD

Measured: normalized growth

C=CC1=C(C(=O)O)N2C(=O)[C@@H](NC(=O)/C(=N/O)c3csc(N)n3)[C@H]2SC1
inactive: locus YAL013W, strain DEP1, active compounds read low 1 | locus YAL021C, strain ccr4, active compounds read low 1.01 | locus YAL026C, strain drs2, active compounds read low 1.02 | locus YAL030W, strain snc1, active compounds read low 1.01 | locus YBL061C, strain skt5, active compounds read low 1.03 | locus YBR009C, strain hhf1, active compounds read low 1 | locus YBR021W, strain FUR4, active compounds read low 1.02 | locus YBR023C, strain chs3, active compounds read low 1.02 | locus YBR171W, strain sec66, active compounds read low 1.03 | locus YBR229C, strain ROT2, active compounds read low 0.992 | locus YBR231C, strain swc5, active compounds read low 1.01 | locus YBR279W, strain paf1, active compounds read low 1.01 | locus YCL011C, strain gbp2, active compounds read low 1.04 | locus YCL016C, strain dcc1, active compounds read low 1.03 | locus YCL029C, strain bik1, active compounds read low 0.987 | locus YCL061C, strain MRC1, active compounds read low 1.04 | locus YCL069W, strain vba3, active compounds read low 1.02 | locus YCR088W, strain abp1, active compounds read low 1.02 | locus YDL005C, strain med2, active compounds read low 1.02 | locus YDL035C, strain GPR1, active compounds read low 1.03 | locus YDL040C, strain nat1, active compounds read low 1.01 | locus YDL074C, strain BRE1, active compounds read low 1.04 | locus YDL101C, strain DUN1, active compounds read low 0.991 | locus YDL134C, strain PPH21, active compounds read low 0.99 | locus YDL185W, strain tfp1, active compounds read low 0.99 | locus YDL192W, strain arf1, active compounds read low 0.986 | locus YDR001C, strain nth1, active compounds read low 1.02 | locus YDR069C, strain doa4, active compounds read low 1.04 | locus YDR101C, strain arx1, active compounds read low 0.99 | locus YDR137W, strain rgp1, active compounds read low 1.03 | locus YDR150W, strain NUM1, active compounds read low 1.01 | locus YDR159W, strain sac3, active compounds read low 1.02 | locus YDR162C, strain NBP2, active compounds read low 1.03 | locus YDR195W, strain ref2 1 | locus YDR297W, strain sur2, active compounds read low 1.03 | locus YDR318W, strain mcm21, active compounds read low 1.01 | locus YDR334W, strain swr1, active compounds read low 1.02 | locus YDR335W, strain msn5, active compounds read low 1.02 | locus YDR388W, active compounds read low 0.995 | locus YDR392W, strain spt3, active compounds read low 1.01 | locus YDR502C, strain sam2, active compounds read low 0.993 | locus YEL003W, strain gim4, active compounds read low 1.01 | locus YEL037C, strain rad23, active compounds read low 1.02 | locus YEL061C, strain CIN8 (second series), active compounds read low 1.01 | locus YEL061C, strain CIN8, active compounds read low 1.01 | locus YER015W, strain faa2, active compounds read low 1.02 | locus YER016W, strain bim1, active compounds read low 1.02 | locus YER110C, active compounds read low 0.978 | locus YER111C, strain swi4, active compounds read low 1.01 | locus YER155C, strain BEM2 (second series), active compounds read low 1.06 | locus YER155C, strain BEM2, active compounds read low 0.994 | locus YER167W, strain BCK2, active compounds read low 1 | locus YFR010W, strain ubp6, active compounds read low 1.03 | locus YGL078C, strain dbp3, active compounds read low 0.989 | locus YGL086W, strain mad1, active compounds read low 0.999 | locus YGL167C, strain pmr1, active compounds read low 1.01 | locus YGL173C, strain kem1, active compounds read low 1.04 | locus YGL227W, strain vid30, active compounds read low 1.01 | locus YGL240W, strain doc1, active compounds read low 1.01 | locus YGL248W, strain PDE1, active compounds read low 0.989 | locus YGL253W, strain hxk2, active compounds read low 1.01 | locus YGR078C, strain PAC10, active compounds read low 1.07 | locus YGR135W, strain pre9, active compounds read low 0.991 | locus YGR229C, strain SMI1, active compounds read low 1.06 | locus YGR252W, strain gcn5, active compounds read low 1 | locus YHR013C, strain ard1, active compounds read low 1.08 | locus YHR027C, strain rpn1, active compounds read low 1.02 | locus YHR030C, strain SLT2, active compounds read low 1 and 0.986 | locus YHR079C, strain IRE1 (second series), active compounds read low 0.989 | locus YHR079C, strain IRE1, active compounds read low 0.975 | locus YHR094C, strain hxt1, active compounds read low 0.991 | locus YHR129C, strain ARP1, active compounds read low 0.995 | locus YHR142W, strain chs7, active compounds read low 1.01 | locus YHR200W, strain rpn10, active compounds read low 0.988 | locus YIL066C, strain RNR3, active compounds read low 1.01 | locus YIL073C, strain SPO22, active compounds read low 1.04 | locus YIL125W, strain kgd1, active compounds read low 0.991 | locus YIR030C, strain dcg1, active compounds read low 0.989 | locus YJL092W, strain hpr5, active compounds read low 1.02 | locus YJL095W, strain BCK1 (second series), active compounds read low 1.01 | locus YJL095W, strain BCK1, active compounds read low 1.01 and 0.982 | locus YJL115W, strain asf1, active compounds read low 1.05 | locus YJL129C, strain trk1, active compounds read low 1.02 | locus YJL134W, strain LCB3, active compounds read low 0.995 | locus YJL154C, strain vps35, active compounds read low 1.02 | locus YJL164C, strain tpk1, active compounds read low 1.04 | locus YJL166W, strain qcr8, active compounds read low 1.04 | locus YJL168C, strain set2, active compounds read low 0.986 | locus YJL187C, strain SWE1 (second series), active compounds read low 0.997 | locus YJL187C, strain SWE1, active compounds read low 1.03 | locus YJR043C, strain POL32, active compounds read low 1.01
